GoLoco inh red – qHTS Assay for Inhibitors of RGS12 GoLoco Motif Activity (Red Fluorophore). Gai1:RGS12 GoLoco peptide FP, rhodamine, 10 min. Guanine nucleotide-binding protein G(i) subunit alpha-1 (Homo sapiens), P63096. actives 0.44% (n = 230,000). Potency, µM (top dose mostly 61.6 µM), hits mostly inhibitors; active means well fitted inhibition curve with a large enough effect, not every such curve was filed as active; inactive means no such curve, though single readings can be large or run the other way; further: nearly all actives have a fitted effect of over 30% in size
Target sequence (P63096 whole entry, looked up): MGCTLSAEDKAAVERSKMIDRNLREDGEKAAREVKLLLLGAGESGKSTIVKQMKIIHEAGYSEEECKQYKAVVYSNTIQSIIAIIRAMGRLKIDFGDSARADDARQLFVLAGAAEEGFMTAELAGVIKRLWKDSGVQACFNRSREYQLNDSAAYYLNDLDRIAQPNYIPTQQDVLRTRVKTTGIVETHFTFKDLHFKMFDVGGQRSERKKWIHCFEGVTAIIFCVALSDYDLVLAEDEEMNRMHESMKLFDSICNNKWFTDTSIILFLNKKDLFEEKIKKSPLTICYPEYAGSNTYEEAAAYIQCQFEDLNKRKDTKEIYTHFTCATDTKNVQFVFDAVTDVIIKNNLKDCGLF
FBPA coupling cs – qHTS Assay for Inhibitors of Fructose-1,6-bisphosphate Aldolase from Giardia Lamblia: Coupling assay counterscreen. coupling enzyme system counterscreen, AmpLite Red fluorescence. actives 0.67% (n = 290,000). AID 2472, 2010. activity change, negative = inhibition, % at 58.2 µM, hits read low; in the data active means activity change below about -30%
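Counterscreen lacking aldolase: glyceraldehyde-3-phosphate coupling-enzyme reagent preincubated 10 min at RT with compound (at 57.5 uM final), then substrate/coupling system with AmpLite Red added; fluorescence read at 525/598 nm after 20 min RT.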
KDM4E inh – qHTS Assay for Inhibitors of Human Jumonji Domain Containing 2E (JMJD2E). Lysine-specific demethylase 4E (Homo sapiens), B2RXH2. JMJD2E catalytic domain, FDH-coupled NADH fluorescence (FDH is formaldehyde dehydrogenase). Potency, µM (titrated, usually from 57.1 µM), usual class: inhibitors. actives 1.6% (n = 230,000). AID 2147, 2009; active means well fitted inhibition curve with a large enough effect, not every such curve was filed as active; inconclusive means small, poorly fitted or top-dose-only effect, or another doubt; inactive means no such curve, though single readings can be large or run the other way; further: nearly all actives have a fitted effect of over 50% in size
VDR inhibitor – Inhibitors of the vitamin D receptor (VDR): qHTS; Vitamin D3 receptor (Homo sapiens), P11473; VDR-SRC2-3 peptide fluorescence polarization, 2 h; Potency, µM, most hits filed as inhibitors; actives 0.93% (n = 400,000); AID 504847, 2011
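Fluorescence polarization assay of small-molecule disruption of VDR binding to coregulator peptide SRC2-3. Compounds and controls pin-transferred, then read after 2 h incubation at ambient room temperature.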
HTT cytoprotect – qHTS Multiplex Assay to Identify Dual Action Probes in a Cell Model of Huntington: Cytoprotection (ATP); Potency, µM (highest dose often 56.4 µM), most hits filed as activators; actives 0.14% (n = 230,000); PC12 HTT-Q103 induced, cytoprotection, ATP luminescence, 40 h; further: nearly all actives have a fitted effect of over 45% in size
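Cells were plated at 1500 per well in phenol red-free DMEM with 5% equine and 5% calf serum. Tebufenozide (100 nM final) and compounds were added, then ATPlite reagent, and luminescence was read.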
HttQ103 aggreg – qHTS Multiplex Assay to Identify Dual Action Probes in a Cell Model of Huntington: Aggregate Formation (GFP) | Potency, µM (series often up to 46.1 µM), hits mostly inhibitors | actives 1.1% (n = 220,000) | PC12 HttQ103-GFP aggregates, Acumen cytometry, 40 h; further: nearly all actives have a fitted effect of over 60% in size
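Inducible Q103 Huntingtin exon 1–GFP PC12 line, 1500 cells/well in phenol red free DMEM with 5% equine and 5% calf serum. Tebufenozide 100 nM induced expression; compounds titrated; aggregates quantified by cytometry.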
Each line names hits and unclear results; the compound was inactive in the other large screens; ! = not active in a repeat. Hits are enriched below; roughly 2.3% of the tested compounds scored in any of these assays. Unless noted, the call rests on the fitted dose curve; in most records, active means well fitted curve in the direction sought with a large enough effect; inconclusive means small, poorly fitted or top-dose-only effect, or another doubt; inactive means no such curve, though single readings can be large; an effect the other way counts as inactive or inconclusive.

COc1ccccc1NS(=O)(=O)c1cc(NC(=O)c2cccs2)ccc1N1CCCCC1	KDM4E inh 25µM, HttQ103 aggreg inconclusive
O=S(c1cc(Cl)cc(Cl)c1O)c1cc(Cl)cc(Cl)c1O	VDR inhibitor 39.8µM (no result: GoLoco inh red, FBPA coupling cs, KDM4E inh)
CSc1nc2ccc(NS(=O)(=O)c3ccc4c(c3)OCCO4)cc2s1	HttQ103 aggreg 8.9µM
CCOC(=O)c1c(NC(=O)COc2ccccc2Br)sc2c1CCCCC2	VDR inhibitor 89µM (no result: GoLoco inh red, FBPA coupling cs, KDM4E inh, HTT cytoprotect, HttQ103 aggreg)
O=C(O)c1cccc(NS(=O)(=O)c2ccc(C3CCCCC3)cc2)c1	none (no result: HTT cytoprotect, HttQ103 aggreg)
CCCOc1ccc(Cn2cnc3ccccc32)cc1	HttQ103 aggreg 25µM
c1ccc(CCc2nn3c(Cn4nnc5ccccc54)nnc3s2)cc1	VDR inhibitor inconclusive
CC(Oc1cccc(Br)c1)C(=O)NNC(=O)CCNC(=O)c1ccccc1Cl (centres undefined)	none (no result: GoLoco inh red, FBPA coupling cs, KDM4E inh, HTT cytoprotect, HttQ103 aggreg)
O=C(Nc1cc([N+](=O)[O-])ccc1O)c1cccc([N+](=O)[O-])c1	none (no result: GoLoco inh red, KDM4E inh, HTT cytoprotect, HttQ103 aggreg)
N/C(Cc1cccc2ccccc12)=N\OC(=O)Cc1cccs1	FBPA coupling cs -40
COc1cc(C[C@H]2C(=O)OC[C@@H]2Cc2ccc(OC)c(OC)c2)ccc1O	none (no result: HttQ103 aggreg)
CCOC(=O)c1cnc(-n2nc(C)cc2C)nc1NNc1nc(-c2ccccc2)cc(-c2ccccc2)n1	HttQ103 aggreg 10µM
COCCNC(=O)/C(C#N)=C/c1ccc(N2CCOCC2)o1	KDM4E inh inconclusive, HttQ103 aggreg inconclusive (no result: HTT cytoprotect)
O=C(c1ccccc1)[C@@H]1[C@@H](C(=O)c2ccc(F)cc2)[C@@]2(C(=O)Nc3ccccc32)[C@H]2c3ccccc3C=CN12	FBPA coupling cs -30.9, VDR inhibitor inconclusive, HttQ103 aggreg inconclusive (no result: GoLoco inh red)
CCCCC1OC23CCCCC2C(C#N)(C(=N)O3)C1(C#N)C#N (centres undefined)	KDM4E inh inconclusive
COc1ccc(N2CC(C(=O)Nc3ccccc3C(=O)NC3CC3)CC2=O)cc1 (centres undefined)	none (no result: GoLoco inh red, KDM4E inh, HTT cytoprotect, HttQ103 aggreg)
Cc1ccc(C(=O)CC2(O)C(=O)N(Cc3ccccc3Cl)c3ccccc32)o1 (centres undefined)	HttQ103 aggreg 3.2µM
Cc1sc2ncnc(NCCc3ccc(S(N)(=O)=O)cc3)c2c1C	HttQ103 aggreg 0.71µM
O=C(CCc1nc2ccccc2[nH]1)N1CCc2ccccc2C1	FBPA coupling cs -34
Cc1cccc(NC(=S)NC(C)(C)CC(C)(C)C)c1	HTT cytoprotect 8.9µM, HttQ103 aggreg inconclusive
N[C@H](C(=O)O)[C@H](O)C(=O)O	KDM4E inh 13µM! (no result: HttQ103 aggreg)
COc1ccc(Cl)cc1C(=O)Nc1ccccc1N1CCCCC1	none (no result: GoLoco inh red, KDM4E inh, HTT cytoprotect, HttQ103 aggreg)
c1ccc(CNc2nc(-c3cccnc3)nc3ccccc23)cc1	VDR inhibitor 17.8µM! (no result: KDM4E inh, HttQ103 aggreg)
O=C1CC(Sc2nnnn2-c2ccccc2)C(=O)N1c1cccc(Cl)c1 (centres undefined)	HttQ103 aggreg 22µM
CCCN(C(=O)C1=COCCO1)c1c(N)n(Cc2ccccc2)c(=O)[nH]c1=O	none (no result: GoLoco inh red, FBPA coupling cs, KDM4E inh, HTT cytoprotect, HttQ103 aggreg)
O=C(NCCN1CCOCC1)NC1(C(F)(F)F)Oc2ccc(Cl)cc2O1 (centres undefined)	KDM4E inh 3.2µM, HttQ103 aggreg inconclusive
COc1ccc(C2NC(=O)c3ccccc3N2)cc1OC (centres undefined)	KDM4E inh inconclusive
O=C(O)CNS(=O)(=O)c1ccc(Br)s1	none
O=C(Nc1nc(-c2ccccc2Cl)cs1)c1cccnc1	none
CCNc1nc(NC(C)C)nc(N(C#N)CC(=O)OC)n1	none
NC1=Nc2cccc3cccc1c23	GoLoco inh red 20µM, KDM4E inh inconclusive, HttQ103 aggreg inconclusive
COc1cccc2c1Oc1ncccc1N(C(=O)CCC(=O)NC(C)C)C2	none (no result: GoLoco inh red, FBPA coupling cs, KDM4E inh, HTT cytoprotect, HttQ103 aggreg)
COc1cccc(CNc2cccc3cccnc23)c1O	FBPA coupling cs -56.7, HttQ103 aggreg inconclusive
Cc1cc(NN)nc(Cc2ccccc2)n1	none (no result: GoLoco inh red, KDM4E inh, HTT cytoprotect, HttQ103 aggreg)

High-throughput results: PubChem BioAssay, National Center for Advancing Translational Sciences (NCATS)
